Source: PubChem BioAssay AID686978 (National Center for Advancing Translational Sciences (NCATS), 2013)
Out of some 420,000 compounds screened, about 64,000 (15%) were called active. Not shown: some 27% with an inconclusive outcome. A selection follows. A number with no mark means an inactive call. Calls follow the shape of the dose curve; as a rule, active = well fitted inhibition curve with a large enough effect; inconclusive = small, poorly fitted or top-dose-only effect; inactive = flat fitted curve, though single readings scatter.

Assay: qHTS for Inhibitors of human tyrosyl-DNA phosphodiesterase 1 (TDP1): qHTS in cells in absence of CPT; also: nearly all actives have a fitted effect of over 55% in size
Conditions: DT40 Tdp1-/- hTDP1 cells, no CPT, ATP luminescence, 48 h; activity change, negative = growth inhibition: at 46.2 µM (top of the series)
Excerpt: Human tyrosyl-DNA phosphodiesterase 1 (TDP1) is a novel repair gene, and we propose to use it as a new target for anticancer drug development. TDP1 is not an essential protein, but under treatment with topoisomerase I poison (camptothecin: CPT), TDP1 works as a critical factor for cell survival. To directly identify novel TDP1 inhibitors active in a cellular environment, we have knocked-out the Tdp1 gene in chicken DT40 cells (Tdp1-/-) and generated a complemented counterpart cells that contains a stable transfection of the human TDP1 gene (Tdp1-/-;hTDP1 cells). For the primary screen, Tdp1-/-;hTDP1 cells will be exposed to small molecules in the presence or absence of CPT, and their growth kinetics will be evaluated after 48 hours by measuring ATP activity. […] The hit compounds will then be evaluated in the presence or absence of CPT using Tdp1-/- cells. […] In tertiary assays, biochemical gel-based assays will be used to assess whether the hit compounds specifically target TDP1.
To this end, we have screened this cell line against the MLSMR in two primary screens. In one screen we add CPT and in the other we screen in the absence of CPT; this AID represents the screen where CPT was absent.
NIH Chemical Genomics Center [NCGC]
NIH Molecular Libraries Probe Centers Network [MLPCN]
Assay Submitter (PI): Yves Pommier, NCI
DT40-hTDP1 cells without 20 nM Camptothecin (add 20 microL of DMSO in 1 L of cell culture medium) were dispensed at 400 cells/5microL/well in tissue culture treated 1536-well white wall/solid bottom assay plates (Greiner Bio-One North America, NC, U.S.A.) using a Multidrop Combi 8 channel dispenser (Thermo Fisher, Waltham, MA, USA). 23 nL compounds and controls were transferred using the pin tool (Kalypsys, San Diego, CA, USA) to the assay plates. The assay plates were then incubated at 37 masculineC for a minimum 48 hr. Three microL of Cell Titer Glo solution was added to the plates and incubated at RT in dark for 30 min. Luminescence was read using ViewLux (Perkin Elmer) with 1 sec exposure slow speed, high gain and 2x binning.
% is scaled to controls: 0 for no effect and ±100 for the full control effect; potency is read from the fitted curve at half-maximal effect.

Compound	activity change, negative = growth inhibition	Potency
CCc1ccccc1NC(=O)Cn1c(=O)n(-c2cccc(C)c2)c(=O)c2c1c1cc(OC)ccc1n2C	–	2.06 µM (active)
CC(C)c1cc(C(=O)O)on1	8.31%	–
O=C(COc1ccc(S(=O)(=O)NCCc2ccccc2)cc1)N1CCCC1	-19.6%	–
COC(=O)CSc1snnc1-c1ccc(Cl)c(Cl)c1	1.97%	–
O=C(NCCCN1CCOCC1)c1cn(-c2ccccc2)nc1-c1ccc(F)cc1	-5.56%	–
O=C(NC(c1ccc(Cl)cc1)c1cnccn1)C1CCN(Cc2ccc(Cl)cc2)CC1 (centres undefined)	–	20.6 µM (active)
O=C1CC(c2cccc(Br)c2)C2=C(CCCC2=O)N1 (centres undefined)	-15.9%	–
CN(C(=O)c1cccc(NC(=O)Cc2ccc(NC(=O)C3CCCN(C(=O)C4CCCC4)C3)cc2)c1)C1CCC1 (centres undefined)	–	20.6 µM (active)
O=C(c1cccc(N2CCCC2=O)c1)N1CCOCC1	-0.431%	–
COc1ccc(CS(=O)/C(Cl)=C(/Cl)C(=O)Nc2ccc(OC)nc2)cc1 (centres undefined)	–	0.13 µM (active)
COc1ccc(Sc2ccc(NC(=O)c3cccc(Cl)c3)cc2C#N)cc1	–	23.1 µM (active)
CCOC(=O)c1c(C)oc2nc(C)nc(N3CCN(c4ccc(OC)cc4)CC3)c12	–	8.2 µM (active)
CCN(CC)CCNc1ccc(Cl)cc1[N+](=O)[O-]	-24.4%	–
Cc1cccc(CNS(=O)(=O)c2ccc(-c3cnc(C4CC4)o3)cc2)c1	–	16.4 µM (active)
O=C(COC(=O)c1ccc(F)cc1)Nc1nc2ccc([N+](=O)[O-])cc2s1	-18.2%	–
COC(=O)[C@@H]1C[C@@]2(O)[C@@H](O)[C@@H](O)[C@@H](O)C[C@H]2N1Cc1ccc(C)s1	-22.7%	–
Cc1cc(-c2n[nH]c(=S)n2-c2ccc(C)c(C)c2)no1	-4.09%	–
CCC(=O)N1CCc2cc(S(=O)(=O)NCCC(=O)Nc3cccc(C)c3C)ccc21	-27.6%	–
CCC1CCCCN1C(=S)Nc1ccc(C(C)=O)cc1 (centres undefined)	-28%	–
CC(/C=N/NC(=O)c1cc(-c2ccc3ccccc3c2)n[nH]1)=C\c1ccco1	–	23.1 µM (active)
CCc1ccc(-n2nnc(-c3nc(-c4ccccc4)no3)c2C)cc1	3.01%	–
Cn1c(SCC(=O)NC2CCCCC2)nnc1-c1cc2ccccc2o1	-21.8%	–
O=C(c1ccco1)N1CCN(C(=O)c2cc(-c3ccccc3F)no2)CC1	-5.39%	–

Compound	activity change, negative = growth inhibition	Potency
CC(C)c1ccc(NC(=S)NNc2ccc(Cl)c(C(=O)O)c2)cc1	10.6%	–
O=C1[C@H]2[C@@H](c3ccc(C(F)(F)F)cc3)N[C@]3(CCCN(Cc4ccc(Cl)cc4)C3=O)[C@H]2C(=O)N1Cc1ccccc1	–	20.6 µM (active)
CCCCOC(=O)Nc1nnc(CC(=O)NCc2ccccc2)s1	-11.9%	–
O=C(NC1=NCCS1)[C@H](Cc1ccccc1)N1C(=O)c2ccccc2C1=O	-17.9%	–
O=S(=O)(c1ccc(F)cc1)N1CCN=C1SCc1cccc(F)c1	-19.7%	–
CNC(=S)N/N=C/c1cn(Cc2ccc(C)cc2)c2ccccc12	–	18.4 µM (active)
Cc1nccn1-c1ccc(NC(=O)[C@H]2O[C@@H](n3cnc4c(N)ncnc43)[C@H](O)[C@@H]2O)cc1	1.47%	–
COc1cc(C(=O)OCC(=O)NC23CC4CC(CC(C4)C2)C3)cc(OC)c1OC	–	18.4 µM (active)
Cn1nnc(NC(=O)CSc2ncn[nH]2)n1	-0.455%	–
c1ccc(-c2ccc(OCCN3CCOCC3)cc2)cc1	-14.7%	–
C#CCOCCOCCOCCNc1nc(N2CCN(C(=O)[C@H](CCCCN)n3cc(CCC(=O)O)nn3)CC2)nc(N2CCN(C(=O)[C@H](CCCCN)n3cc(CC(C)O)nn3)CC2)n1 (some centres undefined)	-2.49%	–
NC(=O)COc1ccccc1C(=O)NC12CC3CC(CC(C3)C1)C2	-16.2%	–
O=C(CN1CCC(O)(c2ccccc2)CC1)Nc1ccc2c(c1)OCCO2	4.94%	–
C=CCc1cccc2cc(C(=O)OCC)c(=O)oc12	-20%	–
COc1ccc(C)cc1NC(=O)CNCc1cccs1	-1.9%	–
Cc1nn(-c2ccccc2)c(Cl)c1/C=N/NC(=O)c1nn(C)cc1[N+](=O)[O-]	-28.7%	–
OC[C@@H]1CN(Cc2ccc(-c3ccccc3)cc2)C[C@H](n2cnc3c(NC4CCCC4)ncnc32)O1	–	1.3 µM (active)
Brc1cccc(-c2nnn3c2nc(NC2CCCCC2)c2ccccc23)c1	-26.7%	–
CCC(=O)N1CCc2cc(Br)c(S(=O)(=O)NCCN3CCCCC3CC)cc21 (centres undefined)	6.25%	–
Cc1ccc(NC(=O)C(=O)NCC(c2cccnc2)N2CCOCC2)cc1 (centres undefined)	-17.6%	–
CC(C)C(NC(=O)c1ccc(Cl)cc1)C(=O)O (centres undefined)	7.61%	–
COc1cccc(NC(=O)Cn2c3ccccc3c3nc4n(c(=O)c32)CCS4)c1	-18%	–
Cc1ccc(/C=N/NC(=O)CN2CCN(Cc3ccccc3)CC2)s1	-20.3%	–

Compound	activity change, negative = growth inhibition	Potency
CC(=O)c1nnn(-c2ccc(Cl)cc2C#N)c1C	-23.2%	–
O=C(NCCN1CCOCC1)Nc1cccc(Cl)c1	2.52%	–
Fc1cc(F)c2nc(N3CCOCC3)sc2c1	-0.301%	–
COc1ccc(S(=O)(=O)N2CCOCC2)cc1NC(=O)Cc1coc2cc(C)ccc12	-22.4%	–
O=C(COc1ccc(F)cc1)N(CC1=CCS(=O)(=O)C1)c1ccccc1	-26.4%	–
CCCCN(C=O)c1c(CC)nc2c(OCc3ccccc3C(=O)OC)cccn12	–	20.6 µM (active)
O=c1cc(COc2cccc(C(F)(F)F)c2)nc2sc3c(n12)CCCC3	-5.11%	–
Cc1ccc(/C=C/C(=O)O)cc1S(=O)(=O)N1CCC(Cc2ccccc2)CC1	4.06%	–
Cc1oc(C)c(C(=O)NCCCC(=O)O)c1C(=O)NCCCC(=O)O	-25.2%	–
CC(=O)N1CCC2(CCCN(c3ncccn3)C2)CC1	5.85%	–
Clc1ccc(CSc2nnc(/C=C/c3ccccc3)o2)c(Cl)c1	4.1%	–
Cc1nn(C)c(C)c1C(C)NC(=O)c1ccc(OC2CCN(Cc3ccccn3)CC2)cc1 (centres undefined)	-8.27%	–
CCc1nn(CC(=O)N2CCN(c3cc(C)ccc3C)CC2)c(=O)c2cc3occc3n12	-16.9%	–
CCN1CCN(CCCNC(=O)c2ccc3c(c2)sc2nc(-c4ccc(OC)cc4)cn23)CC1	–	1.3 µM (active)
CCCC12CN3CC(C)(CN(C1)C3c1ccccc1Cl)C2=O (centres undefined)	-2.7%	–
CCn1nc(C(=O)NNS(=O)(=O)c2cc(/C=C/C(=O)O)cc(OC)c2OC)c2ccccc2c1=O	6.78%	–
CCSC1(SCC)N=C(N)C2(C#N)C(c3ccccc3)NC(C)=CC12C#N (centres undefined)	-15%	–
CCOC(=O)c1ccc2[nH]c(C)c(CN3CCN(C)CC3)c(=O)c2c1	0.859%	–
S=c1[nH]nc(-c2cc(-c3ccsc3)n[nH]2)n1-c1ccccc1	-20.4%	–
Cc1sc2c(c1C)c(=O)n(-c1ccccc1)c1nncn21	-26.5%	–
CCOC(=O)/C(C#N)=C/c1cn(CCC(=O)O)nc1-c1ccc(Br)cc1	-6.75%	–
O=C(COC(=O)CNC(=O)C1CCCCC1)Nc1cccc(F)c1	10.7%	–
CC12CCCCC1=CC(=O)CC2 (centres undefined)	-2.63%	–
